Screens: PubChem, National Center for Advancing Translational Sciences (NCATS)
In the library only some 9.2% were active in any assay of this set; here they are far more common.
ELG1 repair inh – ELG1-dependent DNA repair inhibition. HEK293T ELG1-luciferase reporter, luminescence, 16 h; DNA damage induced by 5-fluorouridine. 2.3% of 330,000 active. AID 504467. Potency, µM (top dose mostly 46.1 µM), for the others: at the highest dose activity change, negative = inhibition, actives largely listed as inhibitors; note: % is set by controls: 0 for no effect and ±100 for the full control effect; nearly all actives have a fitted effect of over 55% in size
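Overnight (16 hr) co-exposure of 2,000 cells/well to 5-fluorouridine and compound at 37 °C preceded detection. Luciferase was quantified via ONE-Glo luminescence; loss of signal denotes inhibition.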
SMN2 splice up – enhancers of SMN2 splice variant expression. Potency, µM (highest dose often 46.1 µM), inactives show top-dose activity change, positive = activation, actives largely listed as activators. 2.8% of 210,000 active. HEK293 SMN2-luciferase splicing reporter, luminescence, 30-36 h; note: % of control where 0% means no effect; nearly all actives have a fitted effect of over 55% in size
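HEK293 cells carry an SMN2 minigene-luciferase reporter in which exon 7 inclusion puts luciferase in frame. Cells were seeded at 2000 cells/well, attached for 10-12 hours, then exposed to compounds for 30-36 hours at 37C before ONE-Glo luminescence.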
FLuc modulator – inhibits or activates purified firefly luciferase, miR-21 counter-screen; P08659; purified FLuc, Km substrates, luminescence inhibition; Potency, µM (series often up to 57.5 µM), for the others: at the highest dose activity change, negative = inhibition, usual class: inhibitors; 6.9% of 360,000 active; AID 588342;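 note: plate controls were vehicle for no effect and reference inhibitor for full effect; nearly all actives have a fitted effect of over 55% in size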
Target sequence (P08659 whole entry, looked up): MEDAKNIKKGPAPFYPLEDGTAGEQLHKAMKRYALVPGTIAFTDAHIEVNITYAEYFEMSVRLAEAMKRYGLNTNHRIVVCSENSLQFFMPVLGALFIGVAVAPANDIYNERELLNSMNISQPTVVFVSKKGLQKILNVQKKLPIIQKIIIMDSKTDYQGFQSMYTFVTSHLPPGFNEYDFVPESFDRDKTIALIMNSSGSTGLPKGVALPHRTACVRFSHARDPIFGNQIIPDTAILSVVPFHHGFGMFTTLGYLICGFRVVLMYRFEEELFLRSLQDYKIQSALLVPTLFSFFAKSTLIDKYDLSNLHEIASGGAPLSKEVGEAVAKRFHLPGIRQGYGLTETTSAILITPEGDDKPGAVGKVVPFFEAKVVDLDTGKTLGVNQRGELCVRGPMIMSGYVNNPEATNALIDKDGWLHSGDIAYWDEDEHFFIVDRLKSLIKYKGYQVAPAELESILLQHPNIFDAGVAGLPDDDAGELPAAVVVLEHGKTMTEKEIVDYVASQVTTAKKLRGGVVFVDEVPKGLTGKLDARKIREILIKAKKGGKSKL
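Biochemical qHTS of compounds, final roughly 60 µM downward over six points, against 10 nM purified firefly luciferase using Km concentrations of substrates (10 uM D-luciferin, 10 uM ATP) in Tris acetate pH 7.5 buffer; luminescence output.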
Rab9 prom act – activators of Rab9 promoter; Huh7 Rab9 promoter-luciferase reporter, luminescence, 24 h; 2.8% of 320,000 active; Potency, µM (doses to about 9.22 µM), inactives show top-dose activation, negative = inhibition, hits mostly activators; note: % of control where 0% means no effect; nearly all actives have a fitted effect of over 60% in size
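Stable Rab9-luc Huh7, 1500 cells/well, 2 h settle; cmpd in DMSO, 24 h, 37 °C/5% CO2; luciferase reagent 10 min RT; luminescence.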
ELG1 genotoxic – induces genotoxicity in HEK293T cells with luciferase-tagged ELG1 | Potency, µM (titrated, usually from 46 µM), without a hit: top-dose activity change, positive = activation, hits mostly activators | 1.3% of 330,000 active | HEK293T ELG1-luciferase reporter, luminescence, 16 h; note: % of control where 0% means no effect; nearly all actives have a fitted effect of over 60% in size
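Genotoxic stress is detected as increased luminescence from luciferase-tagged ELG1 in HEK293T cells, measured with ONE-Glo after a 16 hr treatment at 37 °C.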
NPC1 prom act – NPC1 promoter activation; Huh7 NPC1 promoter luciferase reporter, 24 h; Potency, µM (highest dose often 9.22 µM), for inactives: at the highest dose activation, actives largely listed as activators; 2.4% of 320,000 active; note: % of control where 0% means no effect; nearly all actives have a fitted effect of over 60% in size
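Readout is luciferase luminescence, reflecting NPC1 promoter activation in stably transfected Huh7 cells after 24 h compound exposure at 37 °C in reduced-serum medium with 10% FBS.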
An asterisk follows results filed as active; ? = inconclusive; / = no result shown; [ ] = dose if it differs, or a comment. Calls come from the whole dose curve; as a rule, active = well fitted curve in the direction sought with a large enough effect; inconclusive = small, poorly fitted or top-dose-only effect, or another doubt; inactive = no such curve, though single readings can be large; an effect the other way counts as inactive or inconclusive. Potency is the fitted concentration of half-maximal effect.

SMILES	ELG1 repair inh	SMN2 splice up	FLuc modulator	Rab9 prom act	ELG1 genotoxic	NPC1 prom act
O=C(NC1CCCCC1)c1ccc(-c2ccccc2[N+](=O)[O-])o1	?	/	3.8µM*	1.4µM*	2.1µM*	0.71µM*
Cc1ccc(-c2cc(C(F)(F)F)nc(SCC(=O)c3cccc([N+](=O)[O-])c3)n2)cc1	18µM*	-19%	-4%	-13%	-6%	-4%
CC1=C(C(=O)OC2CCCC2)C(c2ccc(Cl)cc2)CC(=O)N1 (stereo not drawn)	/	-9%	5%	/	/	/
CN(C(=O)C1CCOC1)c1nnc(-c2ccccn2)s1 (stereo not drawn)	?	80%	15µM*	?	21µM*	30%
O=S(=O)(Nc1nc2ccccc2nc1Nc1ccc(N2CCOCC2)cc1)c1cc(Cl)ccc1Cl	?	-72%	15µM*	-8%	-4%	-5%
O=C(c1csnn1)N1CCC2(CCCN(c3ccc(-c4ccccc4)cc3)C2)CC1	/	18µM*	/	/	/	/
CCOc1ccc(N2CC(C(=O)NCCc3ccccc3)CC2=O)cc1 (stereo not drawn)	-1%	/	1%	-5%	-3%	0%
CSc1nnc(-c2ccco2)c(-c2ccco2)n1	-2%	?	?	7%	3%	0%
O=C(Nc1ccc(Cl)cn1)c1cc2ccccc2o1	?	7.9µM*	1.9µM*	1.8µM*	0.82µM*	3.5µM*
Cn1cc(Cl)c(C(=O)OCC(=O)Nc2cccc(Cl)c2)n1	11%	/	2%	-2%	-2%	-4%
Cc1ccccc1OCCCn1c(CO)nc2ccccc21	0%	4%	15µM*	5%	-6%	1%
CNC(=O)Nc1ccccc1F	3%	-1%	-1%	-5%	-5%	0%
Nc1nc2sc3c(c2cc1C(=O)NCC(=O)O)CCCC3	-28%	/	0.95µM*	-16%	-3%	0%
CCc1ccccc1NC(=O)c1cnn2c(C(F)(F)F)cc(-c3ccc(OC)c(OC)c3)nc12	/	1%	-1%	/	/	/
COc1cccc(Nc2nc3c(S(=O)(=O)c4cc(C)ccc4C)nnn3c3ccsc23)c1	/	/	-1%	/	/	/
Cc1cc(N2CCN(c3ccccc3F)CC2)nc2cc(O)ccc12	?	-15%	15µM*	10%	7%	3%
COc1cccc(NC(=O)CSc2nc(-c3ccccc3)nc3c2Cc2cc(Cl)ccc2O3)c1	/	-6%	2%	/	/	/
CCc1cccc(-n2c(C)nc3c(cnn3-c3ccc(C)c(C)c3)c2=O)c1	/	-22%	-19%	/	/	/
CCN(CC(=O)Nc1c(F)cccc1F)C(=O)CNC(=O)c1ccc(C)s1	?	/	15µM*	?	26%	?
CS(=O)(=O)Nc1ccc(OCc2ccccc2)cc1	?	?	13µM*	?	15µM*	?
COC(CNC(=O)c1ccc2c3c(onc13)-c1ccccc1C2=O)OC	?	/	15µM*	?	?	?
Cc1csc(NC(=O)CSc2nnc(-c3ccncc3)o2)n1	?	3.2µM*	-2%	?	5%	25%
O=C(Nc1ncc([N+](=O)[O-])s1)c1cccs1	?	/	8.5µM*	1µM*	?	0.89µM*
O=C(COc1ccc(F)cc1)Nc1ccccc1C(=O)OCc1cc(=O)n2nc(C3CC3)sc2n1	/	/	4%	/	/	/
O=C(CC1C(=O)N(c2ccccc2)C(=O)N1Cc1ccc(F)cc1)Nc1cccc(F)c1 (stereo not drawn)	/	/	-8%	/	/	/
SMILES	ELG1 repair inh	SMN2 splice up	FLuc modulator	Rab9 prom act	ELG1 genotoxic	NPC1 prom act
CCc1nnc(NS(=O)(=O)c2ccc(NC(=S)NC(=O)/C=C/c3ccc(F)cc3)cc2)s1	10%	-10%	-1%	1%	0%	-3%
Cc1cc(Cl)cc2c1NC(=O)[C@]21[C@@H]2C(=O)N(Cc3ccccc3)C(=O)[C@@H]2[C@@H]2CCCN21	?	9%	-2%	-2%	-3%	-1%
O=C(Cn1cnc2c(NCc3ccccc3)ncnc21)N1CCN(c2ccccn2)CC1	-8%	/	/	/	1%	/
O[C@H](COc1ccccc1)CN1CCCCC1	/	-6%[9.22 µM]	/	/	/	/
O=[N+]([O-])c1ccc2nc(-c3ccccc3)[nH]c2c1	?	7.1µM*	5.4µM*	2.5µM*	?	2.8µM*
CCC(C(=O)Nc1cccc(C#N)c1)n1c(=O)c(-c2ccccc2NC(C)=O)nc2ccccc21 (stereo not drawn)	/	/	-11%	/	/	/
CCc1ccc2oc(-c3cccc(NC(=O)c4ccc(-c5cccc([N+](=O)[O-])c5)o4)c3)nc2c1	/	?	2.7µM*	/	/	/
COc1ccc(C(=O)Nc2ccccc2C(=O)Nc2ccccc2C(=O)O)cc1	-3%	/	0.48µM*	2.8µM*	2%	3.2µM*
COc1ccccc1CC(=O)OC(C)C(=O)Nc1ccc(S(=O)(=O)N2CCCCC2)cc1 (stereo not drawn)	-9%	/	0%	1%	-2%	-1%
Clc1ccccc1Cc1cn2cc(-c3ccccc3)nc2s1	/	2.5µM*	0.17µM*	/	/	/
CCc1ccc(-n2c(=O)c3c4c(sc3n(CC(=O)N3CCC(C)CC3)c2=O)CCC4)cc1	/	-6%	-12%	/	/	/
Cc1nc(C)c(-c2csc(Nc3ccc(S(N)(=O)=O)cc3)n2)s1	?	/	-4%	-2%	3%	-8%
CCCS(=O)(=O)N1CCC(C(=O)NC2CCC(C)CC2)CC1 (stereo not drawn)	?	/	-16%	4µM*	?	?
O=C(CCS(=O)(=O)c1nc(-c2ccc3c(c2)OCO3)cc(C(F)(F)F)n1)Nc1ccccc1C(F)(F)F	/	-9%	6%	/	/	/
Cc1ccc(C(=O)O/N=C/c2c(Cl)n(C)c3ccccc23)cc1	0%	?	2.7µM*	0%	-1%	0%
Cc1ccc2c(CNCc3cccc(Cl)c3)c(C(=O)O)n(Cc3ccc(F)cc3Cl)c2c1	/	/	-13%	/	/	/
CC(C)(C)C1CCc2c(sc(NC(=O)c3cccs3)c2C(N)=O)C1 (stereo not drawn)	?	-21%	0.54µM*	4µM*	?	?
COc1ccc(C(=O)Nc2cccc(NC(C)=O)c2)cc1OC	?	12%	?	-7%	2%	1%
O=C(Nc1ccccn1)c1cc2ccccc2o1	?	0.71µM*	0.3µM*	0.56µM*	?	?
Cc1nnc(NC(=O)c2ccc3ccccc3c2)o1	17%	-13%	24µM*	11%	2%	4%
O=C(Nc1ccc(S(=O)(=O)N2CCN(c3ccccc3)CC2)cc1)c1cccs1	12µM*	-16%	-2%	6%	-5%	14%
CCC(C)NC(=O)CCc1c(C)nc2c(c(C)nn2-c2ccc(C)cc2)c1C (stereo not drawn)	/	-4%	-1%	/	/	/
CN(C)c1ccc(-c2nc3cnccn3c2Nc2cccc(C(F)(F)F)c2)cc1	/	2%	-16%	/	/	/
